Our source for the inhibition and activation values is PubChem BioAssay.

Values without a mark were called inactive. This is one part of the list. The source made the active and inactive calls.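 The calls were made as follows, unless noted: active = inhibition above the mean plus 3 SD of solvent-only control wells, limit set per screening run (cut at about 16% in these data); inactive = the rest.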

A short description of assay [1]: blockers of IL-6 STAT3 signaling – U3A cells, luciferase, luminescence, confirmation (AID 1265;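 active = inhibition above the hit cutoff computed for the primary STAT3 screen, cut at about 44% in these data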;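 also: 0% = IL-6 plus DMSO and 100% = IL-6 plus nifuroxazide control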). To be noted: IL-6 STAT3 luciferase reporter, at 5.7 µM, hits give high values, cell line lacks STAT1.
Assay [2] in a line: inhibition of TNF-alpha-driven NF-kB transcription – cell-based, HEK293T, luciferase, TNF-alpha stimulus, counter-screen for STAT3 inhibitor project, confirmation (AID 1308;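 active = inhibition above the mean of solvent-only control wells plus 3 SD, cutoff set per campaign, cut at about 13% in these data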;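 also: 0% = TNF-alpha with DMSO and 100% = TNF-alpha with MG high control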). The settings on record: HEK293T NF-kB luciferase reporter, TNF-alpha induced; at 5.7 µM; hits give high values. For orientation: A counterscreen serves to expose hits that act by an unwanted route or on another target.

A short description of assay [3]: inhibition of STAT1-driven transcription – cell-based, NIH 3T3, luciferase luminescence, IFN-gamma, counter-screen for STAT3 inhibitor project, confirmation (AID 1317).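 Also: 0% = DMSO with IFN-gamma and 100% = nifuroxazide control.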 The settings on record: NIH 3T3 STAT1-luciferase reporter, IFN-gamma induced, at 5.7 µM, hits give high values.
Assay [4] in a line: VP16-driven transactivation reporter suppression – cell-based, luminescence, HEK293, counter-screen for COUP-TFII antagonist project (AID 687007; in the data active = inhibition above about 13%). To be noted: HEK293 Gal4-VP16 luciferase reporter, at 8.5 µM, hits give high values.
Assay [5] concerns the target COUP transcription factor 2 (Homo sapiens) (UniProt P24468). In words: retest of COUP-TFII reporter suppressors – cell-based, luciferase reporter, HEK293, triplicate, confirmation (AID 687008;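 active = mean inhibition over three repeats above a set limit taken from the earlier primary screen, cut at about 38% in these data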;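 also: 100% = cells given the luciferase reporter alone without the COUP-TF2 vector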). To be noted: HEK293 NGFI-A luciferase reporter, luminescence; at 8.5 µM; hits give high values. For orientation: A reporter such as luciferase makes a cellular process visible.
The target of assay [6] is Photoreceptor-specific nuclear receptor (Homo sapiens) (UniProt Q9Y5X4). Kind of assay: retest of NR2E3-NCOR disrupting agonists – cell-based, luminescence, CHO-S two-hybrid, confirmation (AID 624378;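 active = average inhibition above a cutoff equal to the mean inhibition of all tested compounds plus one SD, cut at about 70% in these data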;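 also: 0% = DMSO in NR2E3 cells and 100% = DMSO in cells lacking NR2E3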). The settings on record: CHO-S mammalian two-hybrid NR2E3-NCOR, luciferase luminescence; at 3.98 µM; hits give high values.
The nature of assay [7]: nonselective effects on VP16 transactivation – cell-based, luminescence, CHO-S, high throughput, counter-screen for NR2E3 agonist project, confirmation (AID 624379;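 active = mean inhibition above a cutoff equal to the average over all tested compounds plus one standard deviation, cut at about 70% in these data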;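 also: 0% = DMSO with VP16-transfected cells and 100% = DMSO with cells lacking VP16; higher means less reporter light so more repression of VP16 activity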). To be noted: CHO-S GAL4-VP16 luciferase reporter, at 3.98 µM, hits give high values.
Assay [8] has as its target Receptor-interacting serine/threonine-protein kinase 2 (Homo sapiens) (UniProt O43353). Kind of assay: inhibitors of RIPK2 association with NOD2 – fluorescence, CHO cells, BLA complementation, triplicate, confirmation (AID 624370;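 active = mean inhibition across replicates above a set limit taken from the earlier primary screen, cut at about 21% in these data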;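 also: 0% = DMSO-only wells and the high end = clavulanate BLA-blocked wells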). To be noted: CCF4 FRET, at 4.98 µM, hits give high values.
A short description of assay [9]: BLA reporter readout interference – cell-based, CHO-K1 CMV-bla, CCF4 FRET, fluorescence, artefact control for NOD2-RIPK2 interaction inhibitor project, confirmation (AID 624371;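 active = mean inhibition above the low-control mean inhibition plus three low-control SD, cut at about 11% in these data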;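 also: 0% = DMSO only wells and 100% = clavulanate high control wells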). The settings on record: CCF4 FRET ratio, counterscreen, at 4.98 µM, hits give high values.
Assay [10] concerns the target Galanin receptor type 2 (Homo sapiens) (UniProt O43603). In words: blockers of human galanin receptor 2 – cell-based, confirmation (AID 866; in the data active = inhibition above about 27%;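 also: cells stimulated with galanin at about its EC80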). The settings on record: GALR2-expressing cells, antagonist mode, at 4 µM, hits give high values.
Assay [11] is described as follows: nonspecific BLA reporter inhibition – CHO NFAT-bla cells, FRET readout, counter-screen for GALR2 antagonist project, confirmation (AID 867;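 active = inhibition above the mean inhibition across tested compounds plus 3 SD, cut at about 27% in these data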;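 also: 0% = 500 nM thapsigargin stimulated wells and 100% = unstimulated BSA only wells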). The settings on record: beta-lactamase FRET, thapsigargin-stimulated, at 4.2 µM, hits give high values.
For assay [12], the target named is Serine protease HTRA1 (Homo sapiens) (UniProt Q92743). Kind of assay: confirming inhibition of human HTRA1 – biochemical, fluorescence polarization, confirmation (AID 540248;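 active = mean inhibition over three repeats above a set limit taken from the earlier primary screen, cut at about 37% in these data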;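 also: 0% = HTRA1 with DMSO and 100% = wells lacking HTRA1; inhibitors block probe binding so polarization drops and inhibition rises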). To be noted: recombinant HTRA1, FP-rhodamine activity-based probe, at 5.96 µM, hits give high values. A general note: Polarisation of emitted light reports the rotation of a fluorescent probe.

Assay [13] concerns the target Oxysterols receptor LXR-beta (Homo sapiens) (UniProt P55055). In words: nonspecific reporter activation via LXR – cell-based, luminescence, HEK293, H. contortus campaign, counter-screen for hcDAF-12 agonist project, confirmation (AID 743027;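 active = mean percent activation of the reporter above a cutoff set as the average over tested compounds plus their standard deviation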). The settings on record: HEK293 Gal4-LXR tk-luc reporter, 24 h, at 6.8 µM, hits give high values, normalized: DMSO 0%, positive control 100%.

In assay [14] the test system is Nuclear hormone receptor DAF-12 (Haemonchus contortus). Kind of assay: hcDAF-12 luciferase reporter activation, retest – cell-based, luminescence, HEK293, lit1-tk-luc, triplicate, confirmation (AID 743032;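 active = mean activation across triplicate tests above the threshold derived from the earlier primary screen, cut at about 5.5% in these data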;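 also: 0% = DMSO only wells and 100% = 3 µM Δ7-dafachronic acid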). The settings on record: HEK293 hcDAF-12 lit1-tk-luc reporter, at 6.8 µM, hits give high values, % of Δ7-dafachronic acid response.
Assay [15] in a line: StAR promoter reporter inhibitors, counter-screen for LRH-1 inverse agonist project, cell-based, luminescence, high throughput (AID 651611; in the data active = inhibition above about 28%). The settings on record: StAR promoter luciferase reporter counterscreen, at 3.6 µM, hits give high values.
Assay [16] has as its target Nuclear receptor subfamily 5 group A member 2 (Homo sapiens) (UniProt O00482). In words: NR5A2 activity suppression in reporter cells – cell-based, luminescence, confirmation (AID 651613; in the data active = inhibition above about 42%;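 also: HEK293T cells co-transfected with LRH-1 and StAR promoter luciferase reporter; 0% = vehicle wells and 100% = parental cells lacking receptor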). To be noted: cell-based LRH-1 luciferase reporter, inverse agonism; at 3.6 µM; hits give high values.
For assay [17], the target named is Steroidogenic factor 1 (Homo sapiens) (UniProt Q13285). Kind of assay: inverse agonism at SF1 nuclear receptor – cell-based, luminescence, high throughput, counter-screen for LRH-1 inverse agonist project (AID 651614; in the data active = inhibition above about 44%;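 also: cells cotransfected with StAR promoter reporter and SF1 expression vector; 0% = vehicle on cells with receptor and 100% = vehicle on cells lacking receptor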). The settings on record: cell-based SF1 luciferase reporter, at 3.6 µM, hits give high values.
Assay [18] can be described thus: compounds suppressing VP16-driven luciferase signal – cell-based, luminescence, high throughput, counter-screen for LRH-1 inverse agonist project (AID 651615; in the data active = inhibition above about 33%). To be noted: Gal4-VP16 luciferase reporter cells, at 3.6 µM, hits give high values.
Assay [19] concerns DAF-12 nuclear receptor (Heterodera glycines), GAL4-LBD fusion. Kind of assay: hgDAF-12 GAL4 fusion reporter activation, retest – cell-based, luminescence, HEK293, GAL4-LBD fusion, confirmation (AID 743050;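 active = mean activation over triplicate wells above the hit cutoff derived from the earlier primary screen, cut at about 11% in these data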;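 also: 0% = DMSO low control and 100% = 2 mM sodium butyrate high control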). To be noted: HEK293 GAL4-hgDAF12 luciferase reporter, agonist mode; at 6.8 µM; hits give high values; percent of butyrate response.
Assay [20] concerns the target Oxysterols receptor LXR-beta (Homo sapiens) (UniProt P55055). Kind of assay: nonspecific reporter activation via LXR – cell-based, luminescence, HEK293, H. glycines campaign, counter-screen for hgDAF-12 agonist project, confirmation (AID 743051;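 active = mean activation of the triplicate above a set limit carried over from the primary screen, none filed active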). The settings on record: HEK293 Gal4-LXR luciferase reporter, 24 h; at 6.8 µM; hits give high values.

Sequence of Photoreceptor-specific nuclear receptor (Homo sapiens) (Q9Y5X4 whole entry, looked up): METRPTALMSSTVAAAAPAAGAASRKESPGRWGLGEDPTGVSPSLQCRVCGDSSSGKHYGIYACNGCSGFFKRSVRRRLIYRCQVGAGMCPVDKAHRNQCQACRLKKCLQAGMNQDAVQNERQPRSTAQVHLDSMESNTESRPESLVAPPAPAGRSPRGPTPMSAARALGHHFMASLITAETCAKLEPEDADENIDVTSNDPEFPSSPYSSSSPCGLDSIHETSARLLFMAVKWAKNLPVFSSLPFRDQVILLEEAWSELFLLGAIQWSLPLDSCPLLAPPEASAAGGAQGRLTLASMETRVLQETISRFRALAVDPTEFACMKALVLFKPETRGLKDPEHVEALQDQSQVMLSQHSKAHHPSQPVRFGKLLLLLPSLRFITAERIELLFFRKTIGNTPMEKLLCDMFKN
Sequence of COUP transcription factor 2 (Homo sapiens) (P24468 whole entry, looked up): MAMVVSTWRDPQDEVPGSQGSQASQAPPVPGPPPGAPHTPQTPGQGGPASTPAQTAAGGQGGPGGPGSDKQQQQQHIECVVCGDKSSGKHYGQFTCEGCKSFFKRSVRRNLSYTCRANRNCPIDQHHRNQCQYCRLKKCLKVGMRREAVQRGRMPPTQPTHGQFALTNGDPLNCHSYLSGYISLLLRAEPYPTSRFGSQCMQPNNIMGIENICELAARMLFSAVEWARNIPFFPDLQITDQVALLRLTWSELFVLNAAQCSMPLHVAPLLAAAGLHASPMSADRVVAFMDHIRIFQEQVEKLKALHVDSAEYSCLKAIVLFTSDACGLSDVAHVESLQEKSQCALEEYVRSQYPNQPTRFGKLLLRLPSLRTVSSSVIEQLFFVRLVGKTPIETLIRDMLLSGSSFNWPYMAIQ
Sequence of Oxysterols receptor LXR-beta (Homo sapiens) (P55055 whole entry, looked up, the tested form may be a part): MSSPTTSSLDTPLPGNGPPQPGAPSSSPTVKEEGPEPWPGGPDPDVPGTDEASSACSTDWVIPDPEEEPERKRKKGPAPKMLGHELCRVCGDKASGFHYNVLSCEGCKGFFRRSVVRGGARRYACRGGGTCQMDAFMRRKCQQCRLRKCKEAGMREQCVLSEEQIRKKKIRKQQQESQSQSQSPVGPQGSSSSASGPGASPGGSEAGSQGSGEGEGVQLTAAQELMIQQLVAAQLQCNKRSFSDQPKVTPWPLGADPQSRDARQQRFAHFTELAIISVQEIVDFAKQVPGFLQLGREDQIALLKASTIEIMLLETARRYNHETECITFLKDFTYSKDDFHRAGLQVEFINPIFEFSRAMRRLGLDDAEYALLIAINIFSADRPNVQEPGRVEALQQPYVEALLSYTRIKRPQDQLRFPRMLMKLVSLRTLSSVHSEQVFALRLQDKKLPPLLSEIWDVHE
Sequence of Steroidogenic factor 1 (Homo sapiens) (Q13285 whole entry, looked up, the tested form may be a part): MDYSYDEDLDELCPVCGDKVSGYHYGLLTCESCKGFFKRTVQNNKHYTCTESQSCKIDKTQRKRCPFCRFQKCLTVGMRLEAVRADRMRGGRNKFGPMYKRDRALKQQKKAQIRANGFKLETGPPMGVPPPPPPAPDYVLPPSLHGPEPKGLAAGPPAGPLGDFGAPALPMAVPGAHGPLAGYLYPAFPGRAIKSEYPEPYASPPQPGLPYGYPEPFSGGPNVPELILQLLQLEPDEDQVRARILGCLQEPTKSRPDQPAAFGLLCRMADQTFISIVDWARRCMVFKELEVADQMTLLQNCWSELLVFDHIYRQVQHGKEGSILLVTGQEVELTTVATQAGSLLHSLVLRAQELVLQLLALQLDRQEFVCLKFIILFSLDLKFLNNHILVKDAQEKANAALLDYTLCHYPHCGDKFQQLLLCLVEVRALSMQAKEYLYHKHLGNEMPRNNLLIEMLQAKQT
Sequence of Receptor-interacting serine/threonine-protein kinase 2 (Homo sapiens) (O43353 whole entry, looked up): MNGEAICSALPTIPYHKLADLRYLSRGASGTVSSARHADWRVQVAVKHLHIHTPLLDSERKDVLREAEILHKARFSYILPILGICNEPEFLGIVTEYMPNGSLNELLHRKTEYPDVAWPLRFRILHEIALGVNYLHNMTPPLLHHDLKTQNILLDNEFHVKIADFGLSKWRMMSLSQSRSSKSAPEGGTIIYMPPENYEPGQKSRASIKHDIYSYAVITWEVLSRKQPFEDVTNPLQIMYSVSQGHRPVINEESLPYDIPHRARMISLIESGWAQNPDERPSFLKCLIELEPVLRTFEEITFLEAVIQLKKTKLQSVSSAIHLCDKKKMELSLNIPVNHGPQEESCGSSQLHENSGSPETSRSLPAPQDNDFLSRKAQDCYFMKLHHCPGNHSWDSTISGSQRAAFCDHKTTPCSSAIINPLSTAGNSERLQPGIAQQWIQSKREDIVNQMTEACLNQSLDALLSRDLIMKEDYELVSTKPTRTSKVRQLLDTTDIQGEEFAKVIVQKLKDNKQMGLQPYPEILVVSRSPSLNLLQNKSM
Sequence of Nuclear receptor subfamily 5 group A member 2 (Homo sapiens) (O00482 whole entry, looked up): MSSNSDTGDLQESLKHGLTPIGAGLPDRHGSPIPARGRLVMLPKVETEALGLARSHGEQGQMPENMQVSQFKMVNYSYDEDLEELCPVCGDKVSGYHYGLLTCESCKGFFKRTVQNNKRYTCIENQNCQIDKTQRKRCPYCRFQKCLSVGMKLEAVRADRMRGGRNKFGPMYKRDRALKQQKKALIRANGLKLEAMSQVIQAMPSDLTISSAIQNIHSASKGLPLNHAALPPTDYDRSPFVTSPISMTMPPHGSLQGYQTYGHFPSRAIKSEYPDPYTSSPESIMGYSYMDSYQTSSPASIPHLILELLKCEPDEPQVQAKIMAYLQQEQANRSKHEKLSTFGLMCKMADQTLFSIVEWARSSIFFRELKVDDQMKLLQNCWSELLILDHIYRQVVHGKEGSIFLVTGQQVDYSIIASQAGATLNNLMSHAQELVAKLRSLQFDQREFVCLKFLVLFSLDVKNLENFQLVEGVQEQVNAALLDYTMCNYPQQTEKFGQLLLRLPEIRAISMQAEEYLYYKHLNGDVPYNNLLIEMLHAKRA
Sequence of Galanin receptor type 2 (Homo sapiens) (O43603 whole entry, looked up): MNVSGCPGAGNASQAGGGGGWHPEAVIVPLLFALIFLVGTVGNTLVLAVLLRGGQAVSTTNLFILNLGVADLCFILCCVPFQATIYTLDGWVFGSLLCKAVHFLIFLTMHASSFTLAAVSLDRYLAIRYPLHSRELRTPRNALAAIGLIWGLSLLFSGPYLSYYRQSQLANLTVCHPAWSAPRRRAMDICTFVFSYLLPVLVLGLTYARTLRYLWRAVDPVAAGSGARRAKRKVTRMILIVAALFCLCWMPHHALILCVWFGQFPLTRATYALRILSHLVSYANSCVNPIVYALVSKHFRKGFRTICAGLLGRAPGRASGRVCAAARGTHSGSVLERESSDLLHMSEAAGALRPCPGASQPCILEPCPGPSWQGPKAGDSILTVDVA

Broadly, the inhibition is the relative decrease from the control value, in per cent. Consider `N=C(N)SCc1cccc2ccccc12`, for which the inhibition is 31.7% in assay [1]; 4.87% in assay [2]; 19.2% (active) in assay [3]; 6.09% in assay [4]; 20.6% in assay [5].
As to `Cc1nc2ccccc2cc1OCc1ccc(F)cc1`, the inhibition was 61.5% (active) in assay [1]; 6.3% in assay [2]; 5.63% in [3]; 82.5% (active) in assay [6]; 70.5% in assay [7]; -26.8% in [4]. Further, in assay [5], the inhibition was 38% (active).
As to `CCCc1ccc(-c2csc(NC(=O)Cc3cccs3)n2)cc1`, the inhibition is 34.2% in assay [1]; 4.13% in assay [2]; 4.43% in assay [3]; 32.7% (active) in assay [8]; 31.1% (active) in [9]; -25% in [4]. For the same molecule, in assay [5], the inhibition is 15.2%.
`COc1ccccc1Oc1ccc(S(=O)(=O)Nc2cccnc2)cc1`: the inhibition in [1] was 33%; in assay [2], 5.8%; in [3] it was 8.77%; in assay [6], 95.5% (active); in [7], 75.8% (active).
For the molecule `Cn1c(CN2CCOCC2)nc2cc(NC(=O)c3ccc(Cl)cc3)ccc21`, the inhibition in assay [1] was 65% (active); in assay [2], 16.1% (active); in assay [3], -12%; in assay [4] it was -24.2%; in [5] it was 24.5%.
For the molecule `c1coc(CNc2ncnc3ccccc23)c1`, the inhibition in [1] is 40.4%; in assay [2], 15.2% (active); in assay [3], 30.5% (active); in assay [6], 71.1% (active); in [7], 56.3%; in assay [4], 4.88%. In assay [5], the inhibition was 40.9% (active).
`c1ccc2[nH]c(-c3nc4ccccc4[nH]3)nc2c1`: the inhibition in assay [10] was 21.3%; in [11] it was 8.39%; in assay [1], 5.87%; in [2] it was -30%; in [3] it was -97.2%; in [12], 58.4% (active). The activation in assay [13] is 1.09%; in [14], 4.57%.
Consider `Cc1nc(CNS(=O)(=O)c2ccc(Oc3ccccc3)cc2)cs1`, for which the inhibition in [1] is 43.6% (active); in [2] it was 6.1%; in assay [3], 12.1%; in assay [6], 87.9% (active); in assay [7] it was 82.8% (active); in [15] it was 11%. Besides, the inhibition in assay [16] is 44.6% (active); in assay [17], 43.7% (active); in [18], 37% (active); in assay [4] it was 1.48%; in [5], 27%.
Take `Cc1ccc(N/C=C/C(=O)c2ccccc2)cc1C`: the figures for the inhibition in assay [1], in [2] and in [3] were 20.9%, 13.8% (active) and -55.2%, respectively. The activation is 1.51% in assay [13], 16.8% (active) in assay [14], 8.78% in assay [19] and 1.25% in assay [20].
